# Among all 350,000 compounds or so, about 2,300 (0.66%) were called active.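 The calls were made as follows: active = mean inhibition of at least 50% after viability correction, with every replicate also passing that limit; inconclusive = mean reaches 50% but only one of two replicates passes; inactive = the rest.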 The full list was thinned out, with actives kept by preference.
# Test: blockers of EWS/Fli transcriptional output – A673 cells, NR0B1 luciferase, luminescence, MLPCN library, primary screen (AID 651661);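 also: firefly luciferase signal divided by Alamar Blue viability fluorescence both relative to DMSO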
# Conditions: A673 NR0B1-luciferase reporter, viability-normalised; at 12.6 µM; hits give high values
row,SMILES,inhibition
1,C[C@H](CO)N1C[C@H](C)[C@@H](CN(C)C(=O)Nc2ccc(F)cc2)OCCCC[C@H](C)Oc2ccc(NC(=O)c3ccncc3)cc2C1=O,-7.08% (inactive)
2,O=C(C[C@@H]1C[C@H]2c3cc(NC(=O)C4CCOCC4)ccc3O[C@H]2[C@@H](CO)O1)NCCN1CCCCC1,-1.07% (inactive)
3,COc1ccc(OC)c(Cc2nnc(CCC(=O)NC3CCCC3)o2)c1,-17.8% (inactive)
4,O=C(C[C@@H]1CC[C@H](NC(=O)C2CC2)[C@H](CO)O1)NCc1ccccc1Cl,-4.63% (inactive)
5,O=C(CCl)Nc1cccc(CP(=O)(c2ccccc2)c2ccccc2)c1,28.2% (inactive)
6,O=C1C=CC(=O)N1c1ccc(N2CCCCC2)cc1,70% (active)
7,C[C@H](CO)N1C[C@H](C)[C@@H](CN(C)CC2CC2)Oc2ccc(NS(=O)(=O)c3cn(C)cn3)cc2CC1=O,-13.9% (inactive)
8,COc1ccc(-c2cnc3c(c2)C(=O)N([C@@H](C)CO)C[C@H](C)[C@@H](CN(C)C(=O)C2CC2)O3)cc1,-4.94% (inactive)
9,O=C(O)CCCCCNc1ncnc2ccc(Br)cc12,-0.908% (inactive)
10,CO[C@@H]1CN(C)C(=O)c2cc(NC(=O)c3ccc(F)cc3)ccc2OC[C@H](C)N(C(=O)CN(C)C)C[C@H]1C,1.32% (inactive)
11,CC(C)NC(=O)N1[C@H](C#N)[C@H](c2ccc(C#CC3CCCCC3)cc2)[C@H]1CO,19.7% (inactive)
12,C[C@@H]1CCCCO[C@@H](CN(C)Cc2ccncc2)[C@H](C)CN([C@H](C)CO)C(=O)c2cc(NC(=O)CCC(F)(F)F)ccc2O1,-2.85% (inactive)
13,COc1ccccc1-c1cc(NC(C)=O)c2ncc(-c3ccc(F)cc3)n2c1,13.6% (inactive)
14,COc1ccc(Nc2ncnc3ccc(Br)cc23)c(OC)c1,72.3% (active)
15,CCc1nc2ccccc2c(C(=O)NCc2ccc(OC)cc2)c1C,22.9% (inactive)
16,C[C@@H]1CN([C@@H](C)CO)C(=O)c2cc(NS(=O)(=O)c3ccccc3)ccc2O[C@@H]1CN(C)Cc1ccc(C(=O)Nc2ccccc2N)cc1,57.5% (active)
17,Cc1noc(C)c1NC(=O)Nc1ccc2c(c1)CC(=O)N([C@H](C)CO)C[C@@H](C)[C@@H](CN(C)Cc1ccncc1)O2,-1.93% (inactive)
18,COc1ccccc1CNC(=O)C[C@H]1C[C@H]2c3cc(NS(=O)(=O)c4ccc(F)cc4)ccc3O[C@H]2[C@@H](CO)O1,-1.41% (inactive)
19,CC1(C(=O)NCC2CCOCC2)Cc2c(-c3cccc(C(N)=O)c3)ccnc2O1 (stereo unspecified),0.349% (inactive)
20,O=C(c1cnccn1)N1CC(=O)N2[C@H](C1)[C@@H](c1ccc(C#CC3CCCCC3)cc1)[C@@H]2CO,-6.01% (inactive)
21,COCC(=O)Nc1ccc2c(c1)OC[C@H](C)NC[C@H](C)[C@H](OC)CN(C)C2=O,-2.88% (inactive)
22,Cc1cc(C(=O)Nc2ccc3c(c2)C(=O)N(C)[C@@H]2CC[C@@H](CC(=O)NC4CCCC4)O[C@@H]2CO3)no1,4.52% (inactive)
23,C[C@@H]1CN([C@@H](C)CO)C(=O)CCCn2cc(nn2)CO[C@@H]1CN(C)Cc1cccc(O)c1,8.82% (inactive)
24,CC(=O)N(CN1C(=O)C2C3C=CC(C3)C2C1=O)c1cccc(Cl)c1 (stereo unspecified),-2.77% (inactive)
25,CCN1/C(=C\c2ccc3ccccc3[n+]2CC)Sc2cc(C)ccc21,56.7% (active)
26,CCOC(=O)CN/C=C(\C#N)c1ccc(F)cc1,-7.7% (inactive)

row,SMILES,inhibition
1,O=C(NC[C@@H]1[C@@H](c2ccccc2)[C@H](CO)N1C(=O)C1CCC1)NC1CCCC1,14.7% (inactive)
2,O=C(CSc1ncn[nH]1)Nc1ccc(Br)cc1Br,-25.6% (inactive)
3,CCCC(=O)Nc1nc2ccc(NC(=O)c3c(F)c(F)c(OC)c(F)c3F)cc2s1,57.7% (active)
4,Cc1nnc(NC(=O)C(c2ccccc2)c2ccccc2)s1,11.8% (inactive)
5,O=[N+]([O-])/C=C/c1ccc2c(ccn2Cc2ccccc2)c1,68.6% (active)
6,COCC(=O)N1CC(=O)N2[C@H](CO)[C@@H](c3ccc(C#CC4CCCC4)cc3)[C@H]2C1,-0.851% (inactive)
7,Cc1ccc2nc(-c3ccncc3)cc(C(=O)Nc3ccc4c(c3)OCCO4)c2c1,57.8% (active)
8,Cc1cccc(NC(=O)c2nc(S(=O)(=O)Cc3ccccc3)ncc2Cl)c1,56.5% (active)
9,CCCN1CCN(CCCNC(=O)CN2C(=O)COc3ccccc32)CC1,5.75% (inactive)
10,Cn1cnc(S(=O)(=O)N[C@H]2C=C[C@H](CC(=O)NCC3CCCCC3)O[C@@H]2CO)c1,-0.245% (inactive)
11,C[C@@H]1CN([C@H](C)CO)C(=O)c2cccc(NC(=O)Nc3ccccc3)c2O[C@@H]1CN(C)C(=O)NC1CCCCC1,4.76% (inactive)
12,Cc1nc(N2[C@H](CO)[C@H](c3ccccc3)[C@H]2CNCC2CCCCC2)sc1C,-4.86% (inactive)
13,CCOc1cc2[nH]c(=S)n(Cc3ccc(C(=O)N4CCN(C)CC4)cc3)c(=O)c2cc1OCC,67.5% (active)
14,CCNC(=O)[C@H]1[C@H](CO)[C@H]2Cn3c(ccc(-c4cccc(OC)c4)c3=O)[C@H]2N1Cc1nccs1,2.22% (inactive)
15,C[C@@H]1CN([C@H](C)CO)C(=O)c2cc(C#Cc3cccc(F)c3)cnc2O[C@H]1CN(C)Cc1ccccn1,6.4% (inactive)
16,COc1ccccc1-n1ccnc1SCC(=O)NC(C)(C)C,0.699% (inactive)
17,N#CCSc1nc(-c2ccccc2)nc2ccc(F)cc12,19.1% (inactive)
18,COc1ccc(-c2cc(NC=O)c3ncc(-c4ccccc4)n3c2)cc1OC,12.5% (inactive)
19,COc1ccc(CNS(=O)(=O)c2ccc(-c3cnc(C4CC4)o3)cc2)cc1,4.87% (inactive)
20,C[C@@H]1CCCCO[C@H](CN(C)CC2CC2)[C@@H](C)CN([C@H](C)CO)C(=O)c2cc(NC(=O)Nc3ccc(F)cc3)ccc2O1,-1.94% (inactive)
21,C[C@@H]1CN([C@H](C)CO)C(=O)c2cc(NC(=O)Nc3ccc(C(F)(F)F)cc3)ccc2O[C@@H](C)CCCCO[C@@H]1CN(C)Cc1ccc(C(F)(F)F)cc1,-13.8% (inactive)
22,CC[C@]1(O)CC2CN(CCc3c([nH]c4ccccc34)[C@@](C(=O)OC)(c3cc4c(cc3OC)N(C=O)[C@H]3[C@@](O)(C(=O)OC)[C@H](OC(C)=O)[C@]5(CC)C=CCN6CC[C@]43[C@@H]65)C2)C1 (stereo partly specified),61.7% (active)
23,N#C[C@@H]1[C@H](c2ccc(C#Cc3cccc(F)c3)cc2)[C@@H](CO)N1C(=O)C1CCCC1,59.3% (active)
24,Cc1ccc(CCC(=O)Nc2ncc(Cc3cc(Cl)ccc3Cl)s2)o1,54% (active)
25,COc1ccc(/C=C2\SC(=S)N(CCCC(=O)NC3CCCC3)C2=O)cc1OC,55.1% (active)
26,COc1ccc(NC(=O)Nc2ccc3c(c2)C(=O)N([C@@H](C)CO)C[C@H](C)[C@H](CN(C)Cc2ccc(C(F)(F)F)cc2)OCCCC[C@H](C)O3)cc1,6.84% (inactive)

row,SMILES,inhibition
1,COc1ccc(OC)c(NC(=O)c2sc3nc(C)cc(C)c3c2N)c1,-6% (inactive)
2,O=C(C1CCCC1)N1CC(=O)N2[C@H](CO)[C@H](c3ccc(Br)cc3)[C@H]2C1,-4.8% (inactive)
3,C[C@@H]1CCCCO[C@@H](CN(C)Cc2ccc(C(F)(F)F)cc2)[C@@H](C)CN([C@H](C)CO)C(=O)c2cc(NC(=O)Nc3ccccc3)ccc2O1,-6.47% (inactive)
4,Cc1cccc(NS(=O)(=O)c2ccc(-c3cnc(C4CC4)o3)cc2)c1,53.1% (active)
5,COc1ccc(NC(=O)C2Cc3c(-c4ccc5c(c4)OCO5)ccnc3O2)cn1 (stereo unspecified),52.6% (active)
6,CCCN1C[C@@H](C)[C@H](OC)CN(C)C(=O)c2cc(NC(=O)CC)ccc2OC[C@@H]1C,-0.843% (inactive)
7,CCS(=O)(=O)N1CCC2(CC1)CN[C@H](CO)c1c2c2ccc(OC)cc2n1C,8.2% (inactive)
8,COc1cc(OC)c(C(=O)NCc2ccc3c(c2)OCO3)cc1OC,9.01% (inactive)
9,CCCNC(=O)[C@H]1[C@H](CO)[C@H]2Cn3c(cccc3=O)[C@H]2N1Cc1ccccc1Cl,-2.68% (inactive)
10,COc1cc(SC)ccc1C(=O)Nc1nc(C)cs1,76.2% (active)
11,O=C(C1CCOCC1)N1C[C@H]2[C@@H](c3ccccc31)[C@@H](CO)N2Cc1ccccc1,2.37% (inactive)
12,COCC(=O)Nc1ccc2c(c1)OC[C@H](C)N(Cc1ccccc1)C[C@H](C)[C@@H](OC)CN(C)C2=O,20.9% (inactive)
13,COc1cccc(-c2ccc3c(c2)[C@@H]2[C@@H](CCN2C(=O)CN2CCOCC2)[C@H](CO)N3)c1,-6.11% (inactive)
14,Cc1ccc(C)c(Cn2nnc3c(=O)[nH]c(C(=O)Nc4ccc(F)cc4)nc32)c1,-4.91% (inactive)
15,CO[C@H]1CN(C)C(=O)c2ccc(NC(=O)NC(C)C)cc2OC[C@H](C)N(Cc2cncnc2)C[C@@H]1C,-9.44% (inactive)
16,CO[C@@H]1CN(C)C(=O)c2ccc(NC(=O)Nc3c(C)noc3C)cc2OC[C@@H](C)NC[C@H]1C,1.67% (inactive)
17,C[C@@H]1CN([C@H](C)CO)C(=O)Cc2cc(NC(=O)Nc3ccccc3)ccc2O[C@H]1CN(C)Cc1ccc(Cl)c(Cl)c1,9.7% (inactive)
18,CCS(=O)(=O)N1[C@H](CO)[C@@H](c2ccccc2)C12CN(C(=O)c1ccccc1F)C2,8.71% (inactive)
19,COCC(=O)Nc1ccc2c(c1)OC[C@@H](C)N(C(=O)c1cnccn1)C[C@H](C)[C@@H](OC)CN(C)C2=O,-0.326% (inactive)
20,Cc1csc(NC(=O)c2ccc(-c3ccc(Cl)cc3Cl)o2)n1,-14% (inactive)
21,C[C@@H]1CN([C@@H](C)CO)C(=O)Cc2cc(NC(=O)Nc3ccc4c(c3)OCO4)ccc2O[C@@H]1CN(C)CC1CCCCC1,-9.05% (inactive)
22,COc1ccc2c3c(n(C)c2c1)[C@@H](CO)N(CC1CC1)CC31CCN(C(=O)c2ccc3c(c2)OCO3)CC1,17.4% (inactive)
23,C[C@H]1CCCCO[C@@H](CN(C)Cc2ccc3c(c2)OCO3)[C@@H](C)CN([C@@H](C)CO)C(=O)c2cc(NC(=O)Nc3ccc(F)cc3)ccc2O1,73.8% (active)
24,O=C(CC1CC1)N1[C@@H]2CN(S(=O)(=O)c3ccc(F)cc3)c3ccccc3[C@@H]2[C@@H]1CO,2.01% (inactive)
